# ChEMBL document CHEMBL3988442, “University of Dundee, Small-Polar-MMV Screening Library” (2021)
# For some assays here: Results with a measured potency or affinity are listed apart.
# Assays:
# Set-up in all cases: scale not given: direction of the effect not stated beside the values
# [1] = target: Protein translocase subunit SecA (Escherichia coli (strain K12)) (UniProt P10408); experiment: Assay to Identify E. coli SecA ATPase Inhibitors; format: functional; settings: 30 µM
# [2] = target: T1, Ubiquitin-activating enzyme e1, putative (Leishmania donovani (strain BPK282A1)) (UniProt E9BSI1); experiment: Leishmania donovani Ubiquitin Activating Enzyme (LdE1); format: functional; settings: 30 µM
# T1 sequence (whole entry): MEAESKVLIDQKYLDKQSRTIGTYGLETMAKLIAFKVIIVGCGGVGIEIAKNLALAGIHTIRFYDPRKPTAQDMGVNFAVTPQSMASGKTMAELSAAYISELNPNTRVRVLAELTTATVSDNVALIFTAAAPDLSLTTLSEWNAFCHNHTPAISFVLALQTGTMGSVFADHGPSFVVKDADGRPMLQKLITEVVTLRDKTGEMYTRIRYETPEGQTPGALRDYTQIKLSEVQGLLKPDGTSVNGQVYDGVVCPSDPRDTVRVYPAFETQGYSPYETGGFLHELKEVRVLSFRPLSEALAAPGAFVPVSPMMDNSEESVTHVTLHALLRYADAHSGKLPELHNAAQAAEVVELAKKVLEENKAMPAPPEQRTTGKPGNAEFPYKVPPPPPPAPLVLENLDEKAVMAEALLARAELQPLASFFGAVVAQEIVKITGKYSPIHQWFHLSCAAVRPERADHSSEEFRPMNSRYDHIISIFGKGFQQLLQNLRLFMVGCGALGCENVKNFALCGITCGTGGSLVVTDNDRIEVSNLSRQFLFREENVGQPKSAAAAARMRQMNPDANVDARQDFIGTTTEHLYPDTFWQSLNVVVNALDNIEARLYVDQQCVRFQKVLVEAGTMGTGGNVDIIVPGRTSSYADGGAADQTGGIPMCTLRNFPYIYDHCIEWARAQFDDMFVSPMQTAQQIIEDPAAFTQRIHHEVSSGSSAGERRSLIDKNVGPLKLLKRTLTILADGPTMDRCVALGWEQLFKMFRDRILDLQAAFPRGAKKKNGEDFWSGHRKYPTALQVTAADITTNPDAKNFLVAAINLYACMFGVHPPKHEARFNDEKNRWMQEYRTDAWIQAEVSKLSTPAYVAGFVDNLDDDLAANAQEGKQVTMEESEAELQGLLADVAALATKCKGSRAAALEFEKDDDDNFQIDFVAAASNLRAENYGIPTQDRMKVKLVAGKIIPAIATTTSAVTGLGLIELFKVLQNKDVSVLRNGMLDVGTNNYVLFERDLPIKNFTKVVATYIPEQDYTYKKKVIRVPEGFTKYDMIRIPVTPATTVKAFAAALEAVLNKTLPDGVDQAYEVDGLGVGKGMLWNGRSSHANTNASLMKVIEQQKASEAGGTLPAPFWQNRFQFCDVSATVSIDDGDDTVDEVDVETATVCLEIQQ
# [3] = target: AMP-activated protein kinase, AMPK (Homo sapiens) (UniProt P54646+O43741+P54619+Q9UGJ0+Q9Y478+Q13131+Q9UGI9); experiment: AMP-dependent Kinase enzyme assay. An in vitro enzyme assay that detects ADP turnover that is directly proportional to AMPK activity. This uses naive AMPK that is activated during the assay with MK-8722; format: functional; settings: 30 µM
# [4] = target: Sialic acid-binding Ig-like lectin 9 (Homo sapiens) (UniProt Q9Y336); experiment: Hs-Siglec9 ALPHAscreen SOP 20170721; settings: 10 µM
# Sequence of Sialic acid-binding Ig-like lectin 9 (Homo sapiens) (Q9Y336 whole entry): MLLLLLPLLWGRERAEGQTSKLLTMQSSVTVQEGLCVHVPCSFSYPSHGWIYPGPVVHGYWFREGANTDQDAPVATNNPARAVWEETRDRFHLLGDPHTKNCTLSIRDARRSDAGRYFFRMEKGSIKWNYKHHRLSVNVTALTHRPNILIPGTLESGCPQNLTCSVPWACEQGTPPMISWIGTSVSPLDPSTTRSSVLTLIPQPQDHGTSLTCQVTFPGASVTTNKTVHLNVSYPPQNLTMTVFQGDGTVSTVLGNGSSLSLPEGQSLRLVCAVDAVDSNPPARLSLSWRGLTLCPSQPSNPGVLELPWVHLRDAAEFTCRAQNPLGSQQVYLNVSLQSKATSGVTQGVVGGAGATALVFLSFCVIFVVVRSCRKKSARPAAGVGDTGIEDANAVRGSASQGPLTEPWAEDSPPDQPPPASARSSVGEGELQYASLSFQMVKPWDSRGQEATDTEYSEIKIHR
# Trypanosoma cruzi = experiment: Trypanosoma cruzi phosphomannomutase and mannose-1-phosphate guanylyltransferase assay; format: functional; settings: 10 µM
# [5] = target: T2, Arginase-2, mitochondrial (Homo sapiens) (UniProt P78540); experiment: in vitro enzyme assay to detect the production of urea directly proportional to the activity of Arginase II; format: functional; settings: 33.3 µM; also: in the data most compounds retested in dose-response had high values
# T2 sequence (whole entry): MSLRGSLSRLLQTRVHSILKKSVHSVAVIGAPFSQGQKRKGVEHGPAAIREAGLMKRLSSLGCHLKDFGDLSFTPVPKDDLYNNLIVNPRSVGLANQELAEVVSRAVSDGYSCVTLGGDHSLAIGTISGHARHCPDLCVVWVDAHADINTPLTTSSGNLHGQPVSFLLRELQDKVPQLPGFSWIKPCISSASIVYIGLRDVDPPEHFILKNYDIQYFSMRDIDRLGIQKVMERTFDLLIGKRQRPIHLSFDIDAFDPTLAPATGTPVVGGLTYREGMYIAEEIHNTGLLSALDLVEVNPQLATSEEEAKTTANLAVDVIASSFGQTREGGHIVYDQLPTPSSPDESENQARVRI
# [6] = target: T3, Proteasome subunit beta (Trypanosoma cruzi) (UniProt O96673); experiment: Trypanosoma cruzi proteasome chymotrypsin-like activity (TcProtChymo) assay.; also: in the data most compounds retested in dose-response had high values; format: functional; settings: 9.37 µM
# T3 sequence (whole entry): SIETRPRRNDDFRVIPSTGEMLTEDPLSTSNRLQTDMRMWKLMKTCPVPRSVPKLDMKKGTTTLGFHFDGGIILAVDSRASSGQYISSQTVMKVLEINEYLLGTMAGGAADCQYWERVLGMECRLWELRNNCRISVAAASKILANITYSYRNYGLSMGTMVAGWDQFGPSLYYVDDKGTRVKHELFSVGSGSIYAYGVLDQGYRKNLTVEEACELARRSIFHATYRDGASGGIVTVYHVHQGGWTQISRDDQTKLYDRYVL
# Homo sapiens = species: Homo sapiens; experiment: To identify inhibition of the IFN signalling (Jak-Stat) pathway via expression of an eGFP reporter gene under the control of an IFN-stimulated response element (ISRE) containing MxA promoter.; format: functional; settings: 30 µM
# [7] = target: T4, Tyrosyl-tRNA synthetase, putative (Trypanosoma cruzi (strain CL Brener)) (UniProt Q4DSP6); experiment: Trypanosoma cruzi tyrosyl tRNA synthetase (TcYRS) _High Tyrosine SOP; format: functional; settings: 30 µM; also: in the data most compounds retested in dose-response had high values
# T4 sequence (whole entry): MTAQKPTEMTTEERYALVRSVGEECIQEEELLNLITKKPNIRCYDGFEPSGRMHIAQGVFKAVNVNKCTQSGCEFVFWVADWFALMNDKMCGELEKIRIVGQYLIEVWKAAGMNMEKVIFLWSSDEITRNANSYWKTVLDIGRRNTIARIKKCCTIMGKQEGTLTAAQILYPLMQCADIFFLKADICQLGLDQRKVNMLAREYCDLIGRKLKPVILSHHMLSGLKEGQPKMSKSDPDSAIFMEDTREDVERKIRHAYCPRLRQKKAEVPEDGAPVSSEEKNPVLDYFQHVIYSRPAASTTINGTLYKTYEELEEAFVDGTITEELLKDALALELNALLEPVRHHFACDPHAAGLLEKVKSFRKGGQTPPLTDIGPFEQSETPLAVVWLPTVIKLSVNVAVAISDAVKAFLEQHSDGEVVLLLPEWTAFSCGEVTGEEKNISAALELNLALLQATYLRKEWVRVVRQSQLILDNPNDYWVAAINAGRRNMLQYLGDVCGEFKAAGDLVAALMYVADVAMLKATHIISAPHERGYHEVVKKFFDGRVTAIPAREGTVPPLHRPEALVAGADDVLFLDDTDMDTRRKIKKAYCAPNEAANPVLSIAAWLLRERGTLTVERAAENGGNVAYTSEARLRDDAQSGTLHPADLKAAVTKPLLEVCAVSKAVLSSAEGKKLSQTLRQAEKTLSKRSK
# [8] = target: T4, Tyrosyl-tRNA synthetase, putative (Trypanosoma cruzi (strain CL Brener)); experiment: Trypanosoma cruzi tyrosyl tRNA synthetase (TcYRS) SOP; format: functional; settings: 30 µM
# [9] = target: Chromo domain-containing protein 1 (Saccharomyces cerevisiae (strain ATCC 204508 / S288c) (Baker's yeast)) (UniProt P32657); experiment: ScCHD-1 Enzyme Inhibition Assay; format: functional; settings: 30 µM; also: in the data most compounds retested in dose-response had high values
# Sequence of Chromo domain-containing protein 1 (Saccharomyces cerevisiae (strain ATCC 204508 / S288c) (Baker's yeast)) (P32657 whole entry, the tested form may be a part): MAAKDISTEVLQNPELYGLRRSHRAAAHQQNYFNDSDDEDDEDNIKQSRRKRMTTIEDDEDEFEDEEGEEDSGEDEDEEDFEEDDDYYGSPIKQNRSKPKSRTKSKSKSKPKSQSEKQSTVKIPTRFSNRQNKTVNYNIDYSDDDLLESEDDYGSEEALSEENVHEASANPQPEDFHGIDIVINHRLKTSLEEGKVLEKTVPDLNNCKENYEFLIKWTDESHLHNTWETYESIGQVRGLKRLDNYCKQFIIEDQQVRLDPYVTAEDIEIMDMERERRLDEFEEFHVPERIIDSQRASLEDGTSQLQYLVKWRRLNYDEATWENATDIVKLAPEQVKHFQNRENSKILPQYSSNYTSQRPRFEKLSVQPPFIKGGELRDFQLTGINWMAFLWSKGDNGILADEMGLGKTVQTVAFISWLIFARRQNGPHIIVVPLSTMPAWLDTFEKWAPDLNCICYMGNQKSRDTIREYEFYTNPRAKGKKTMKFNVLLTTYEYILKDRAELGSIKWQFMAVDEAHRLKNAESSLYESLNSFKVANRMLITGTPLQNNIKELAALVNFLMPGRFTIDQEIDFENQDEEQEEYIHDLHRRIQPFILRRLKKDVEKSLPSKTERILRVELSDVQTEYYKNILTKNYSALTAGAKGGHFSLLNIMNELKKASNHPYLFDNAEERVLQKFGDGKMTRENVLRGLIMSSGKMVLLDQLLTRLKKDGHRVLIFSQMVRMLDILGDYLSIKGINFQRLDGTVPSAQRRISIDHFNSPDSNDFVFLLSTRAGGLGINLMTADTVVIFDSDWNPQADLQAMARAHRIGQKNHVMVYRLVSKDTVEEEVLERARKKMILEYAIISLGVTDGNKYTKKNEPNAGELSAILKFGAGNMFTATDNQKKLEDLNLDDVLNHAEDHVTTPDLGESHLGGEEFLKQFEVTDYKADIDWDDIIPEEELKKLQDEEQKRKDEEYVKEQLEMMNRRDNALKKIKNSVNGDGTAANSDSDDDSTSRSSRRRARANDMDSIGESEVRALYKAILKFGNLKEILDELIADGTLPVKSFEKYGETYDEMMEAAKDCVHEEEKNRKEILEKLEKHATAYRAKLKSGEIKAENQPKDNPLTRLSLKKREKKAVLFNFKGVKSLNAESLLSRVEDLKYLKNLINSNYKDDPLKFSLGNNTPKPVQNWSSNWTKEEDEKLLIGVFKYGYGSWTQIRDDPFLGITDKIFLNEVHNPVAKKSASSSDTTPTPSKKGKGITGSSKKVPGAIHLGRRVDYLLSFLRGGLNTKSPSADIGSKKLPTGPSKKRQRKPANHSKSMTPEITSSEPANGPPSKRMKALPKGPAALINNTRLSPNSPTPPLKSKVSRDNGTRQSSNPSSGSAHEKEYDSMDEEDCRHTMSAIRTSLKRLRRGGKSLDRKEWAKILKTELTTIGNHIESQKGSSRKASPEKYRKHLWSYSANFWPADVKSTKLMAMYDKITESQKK
# Sequence of Protein translocase subunit SecA (Escherichia coli (strain K12)) (P10408 whole entry): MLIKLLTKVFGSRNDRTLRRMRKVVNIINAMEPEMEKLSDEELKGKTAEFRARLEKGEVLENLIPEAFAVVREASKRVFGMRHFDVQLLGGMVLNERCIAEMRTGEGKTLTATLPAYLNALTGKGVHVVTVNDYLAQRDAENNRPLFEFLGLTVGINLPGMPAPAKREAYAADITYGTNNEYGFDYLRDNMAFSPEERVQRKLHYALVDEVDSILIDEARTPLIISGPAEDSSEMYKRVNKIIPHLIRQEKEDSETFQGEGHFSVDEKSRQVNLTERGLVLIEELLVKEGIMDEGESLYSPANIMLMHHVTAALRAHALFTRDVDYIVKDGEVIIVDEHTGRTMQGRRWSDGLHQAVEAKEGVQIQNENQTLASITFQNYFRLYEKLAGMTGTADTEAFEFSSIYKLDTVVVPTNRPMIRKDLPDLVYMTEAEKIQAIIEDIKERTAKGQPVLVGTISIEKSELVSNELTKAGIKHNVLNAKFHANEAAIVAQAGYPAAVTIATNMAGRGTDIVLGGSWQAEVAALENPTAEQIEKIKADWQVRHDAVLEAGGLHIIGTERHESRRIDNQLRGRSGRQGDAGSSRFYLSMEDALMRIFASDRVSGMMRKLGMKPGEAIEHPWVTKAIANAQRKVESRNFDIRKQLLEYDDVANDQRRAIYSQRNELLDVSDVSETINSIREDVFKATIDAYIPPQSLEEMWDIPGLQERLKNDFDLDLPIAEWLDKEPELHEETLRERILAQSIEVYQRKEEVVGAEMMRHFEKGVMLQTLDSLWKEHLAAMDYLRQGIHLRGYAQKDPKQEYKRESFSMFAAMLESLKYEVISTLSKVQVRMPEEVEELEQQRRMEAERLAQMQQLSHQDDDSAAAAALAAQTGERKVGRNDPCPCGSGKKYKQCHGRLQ
SMILES,Percent Effect [1] [%],Percent Effect [2] [%],Percent Effect [3] [%],Percent Effect [4] [%],Percent Effect (Trypanosoma cruzi) [%],Percent Effect [5] [%],Percent Effect [6] [%],Percent Effect (Homo sapiens) [%],Percent Effect [7] [%],Percent Effect [8] [%],Percent Effect [9] [%]
COc1ccccc1C(=O)NC(CC(=O)O)c1cccs1 (stereo unspecified),-3.27,13.9,0.385,5.67,-1.33,2.8,20.2,-5.53,5.21,12.7,-19.2
Cc1cccc(OCCC(=O)NCC(C)(C)C(N)=O)c1,-3.42,10.5,1.54,16.5,1.13,2.68,8.19,-23.5,4.41,-41.5,-10.8
O=C(NCC1CC1)[C@H]1C[C@@H]2CN(S(=O)(=O)Cc3ccccc3)C[C@H]1O2,-3.04,10.7,12.2,-8.26,-6.5,2.56,9.25,12.3,0,1.28,-3.45
O=c1oc(-c2ccc(F)cc2)nn1CN1CCN(C2CCCC2)CC1,-3.25,18.2,2.12,-0.647,-2.25,-3.56,7.6,-3.58,9.71,19.5,-6.38
Cc1ccc2c(n1)N(CCN(C)C)CCN(C(=O)c1ccc[nH]1)C2,-0.711,10.7,6.26,-13,-8.07,1.63,18.6,-6.38,1.06,3.85,-1.69
CCO[C@@H]1CCN(C(=O)c2ccc[nH]2)[C@@H]1Cc1cnn(C)c1,-3.08,0,17.3,-3.48,-5.91,3.5,2.56,19.4,4.25,3.85,-2.5
CC(NC(=O)CCC(=O)c1cccs1)c1nnc2n1CCCCC2 (stereo unspecified),-1.87,-2.7,-8.57,-0.426,-3.06,5.73,-5.39,10,3.96,13.4,2.68
CCOCCNc1nc(C2CCCC2)nc2c1cnn2C,-4.35,2.74,6.03,-4.4,0.588,2.73,1.6,17.1,1.07,5,2.02
CSC(C)C(=O)N1CCCN(Cc2cscn2)CC1 (stereo unspecified),-3.08,18.4,1.3,-6.37,-1.13,-3.45,15.9,9.75,4.41,9.76,-13.2
COc1ccc(Cl)cc1C(=O)N1CCCC(n2nc(C)nc2C)C1 (stereo unspecified),-3.26,0,9.49,-8.91,-6.33,-3.8,-4.5,16.6,-2.46,-3.8,2.53
Cn1cnnc1C1CCCN(C(=O)c2cnc3ccccc3n2)C1 (stereo unspecified),-5.29,-18.2,6.07,1.12,0.49,-1.47,5.58,17.6,7.62,11.8,-15.4
CC(O)CN1CCN(C(=O)c2ccc(Cn3cccc3)cc2)CC1 (stereo unspecified),-2.39,13.5,-8.63,-2.4,-3.49,-6.81,17.8,6.79,10.3,25.9,-2.47
Cc1ncc2c(n1)CCN(C(=O)Cc1c(C)noc1C)C2,-8.55,13.2,-4.54,7.88,9.62,-1.44,8.21,-0.465,9.36,18.5,-7.72
CC(=O)N1CCCN(C(=O)NCCc2ccc(Cl)s2)CC1,-2.98,-1.27,2.05,0.11,2.97,-4.95,6.35,15.8,3.12,7.59,7.14
Cc1cc(C(F)(F)F)nn1C(C)C(=O)Nc1ccncc1 (stereo unspecified),-1.07,25.3,-4.73,-5.25,-0.982,-12.2,8.87,13.8,2.12,12.8,-9.26
CC(C)S(=O)(=O)NCC1CCCN(C(=O)c2ccc3c(c2)OCCO3)C1 (stereo unspecified),-6.68,5.48,3.11,-9.4,0.196,0,7.81,5.65,-1.07,5,-3.79
